Measured values: the supplement of paper PMC3334620
In all, about 33,000 sequences were measured (“E-score (-0.5 to 0.5)”: median about -0.0014, highest 2% from about 0.25 on). Only a selection was taken, and the highest values are over-represented in it overall.

target: T1, Cad1 (UniProt P24813); assay: PBM E-score (8-mer binding enrichment) (E-score (-0.5 to 0.5)); higher = stronger / more preferred TF binding; settings: protein concentration: 100 nM; construct: GST-full length
T1 sequence: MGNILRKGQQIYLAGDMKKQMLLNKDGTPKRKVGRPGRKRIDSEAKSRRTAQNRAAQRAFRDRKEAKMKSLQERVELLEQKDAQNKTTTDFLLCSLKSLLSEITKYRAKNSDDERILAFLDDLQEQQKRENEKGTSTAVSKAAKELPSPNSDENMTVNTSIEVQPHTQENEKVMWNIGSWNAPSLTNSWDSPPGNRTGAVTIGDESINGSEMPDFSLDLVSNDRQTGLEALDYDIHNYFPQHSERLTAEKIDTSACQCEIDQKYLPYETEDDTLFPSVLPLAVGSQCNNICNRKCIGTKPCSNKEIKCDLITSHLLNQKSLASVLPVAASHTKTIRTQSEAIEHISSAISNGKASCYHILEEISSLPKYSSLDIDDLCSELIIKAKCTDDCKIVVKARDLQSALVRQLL
Summary of the method: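 Yeast transcription factors carrying a GST tag, as full-length proteins or DNA-binding domains, were produced by PURExpress in vitro transcription/translation. About 100-200 nM protein was applied to universal all-10-mer Agilent arrays, double-stranded by primer extension on fresh or once-stripped slides. Bound protein was detected with fluorescent anti-GST, and scans were normalised with masliner. The Universal PBM Analysis Suite gave each ungapped eight-base word, pooled with its reverse complement, an E-score, a modified Wilcoxon-Mann-Whitney statistic.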

| Sequence | PBM E-score |
| --- | --- |
| GCTATATA | 0.149 |
| AATTTGTC | 0.31 |
| GATGACAC | 0.0339 |
| TAAACCCA | 0.119 |
| ATGTCGAA | -0.00122 |
| GTTAATTA | 0.23 |
| GGTGGCAA | -0.0998 |
| CTAGATAG | 0.0131 |
| TACATGTA | 0.27 |
| ACACAATC | 0.0563 |
| AGTAAGCG | 0.338 |
| ATTTAATC | 0.285 |
| CCGGAGAC | 0.036 |
| AGTCGACC | 0.107 |
| GTTATTTA | 0.153 |
| AGTGATTC | 0.11 |
| CTAACACC | -0.0338 |
| GGCAGTCA | -0.00415 |
| CGTTCGTC | 0.248 |
| CCTAGATA | -0.0467 |
| ATTTATAC | 0.226 |
| ACGCACTG | -0.0467 |
| ATGTCACA | 0.306 |
| GGATGCAC | -0.0779 |
| CTACGGCC | -0.0892 |

| Sequence | PBM E-score |
| --- | --- |
| AAATTAGA | 0.191 |
| CTGGAGGA | -0.121 |
| TACCACTA | -0.0282 |
| CCCTGAAC | 0.229 |
| ACTTATAC | 0.154 |
| AACCCCAT | -0.107 |
| AGGGGCGC | -0.103 |
| ACTATATC | 0.109 |
| ATGTAAGA | 0.227 |
| AAGTAATG | 0.0383 |
| ACGAAATA | 0.201 |
| GTCATGAC | 0.288 |
| CAGCTTCA | 0.0676 |
| ATTATAAG | 0.186 |
| CCGAAGCG | -0.22 |
| CATTGGAA | 0.0544 |
| ACGCGCGA | 0.139 |
| TAATCCAA | 0.255 |
| AAACTTAA | 0.171 |
| ATTAGAGC | 0.041 |
| ATAAGCGG | 0.0934 |
| GACGTATC | -0.107 |
| CCGCGCGG | 0.417 |
| ACGATCGG | 0.0625 |
| ACTATTAA | 0.123 |

| Sequence | PBM E-score |
| --- | --- |
| CCATTGTC | 0.00119 |
| CAACGCGA | 0.157 |
| GCCCTAAA | -0.269 |
| ATAGTAAA | 0.225 |
| ATGATATG | 0.29 |
| AAAAATTG | -0.134 |
| AGTCGACG | 0.296 |
| ATAAGCAA | 0.296 |
| AATGCATG | 0.254 |
| ATTTCTCC | -0.0308 |
| GGAAATCA | 0.0778 |
| AACCAGTT | 0.27 |
| CTGGCCAC | 0.00652 |
| GGCTGTAC | -0.0764 |
| AGTGTAGC | -0.0088 |
| GTTACCAA | 0.0957 |
| AACGAAAG | 0.0872 |
| CTGAGGGA | -0.0379 |
| CCGGGTAG | 0.00529 |
| CTAATTAA | 0.147 |
| CATTCGGC | -0.0238 |
| ATATTAAT | 0.368 |
| CGAGGCGA | 0.0962 |
| GATTGAGC | 0.0444 |
| CGCGAAAA | 0.246 |

| Sequence | PBM E-score |
| --- | --- |
| GTACATAA | 0.0232 |
| AATTCGTA | 0.0688 |
| CTTAGTCA | 0.38 |
| CTTGGCTA | 0.134 |
| GAGAACTA | 0.103 |
| ATTGCGCA | 0.103 |
| ACAACCAG | 0.145 |
| CTCATGAC | -0.0193 |
| ACCCGGCG | -0.12 |
| ACGGTACA | 0.0323 |
| AATTAAGT | 0.181 |
| CGTAATCC | 0.191 |
| ACACCAAC | -0.0461 |
| AACAGCGC | 0.0746 |
| CTTTAGTA | 0.174 |
| TAGGTCGA | 0.131 |
| ATAACTAA | 0.146 |
| AGGCAGAG | -0.0635 |
| GATCGCGC | 0.118 |
| AGCTTACC | -0.0175 |
| ATTTAATA | 0.316 |
| AGCGCGAG | 0.0178 |
| TACTAGTA | 0.273 |
| AGTAGATA | 0.282 |
| GATTACGA | 0.318 |

| Sequence | PBM E-score |
| --- | --- |
| CATAATGA | 0.0454 |
| AAATAATA | 0.248 |
| AACCAATG | 0.109 |
| AAATATGC | 0.069 |
| AATATAAT | 0.18 |
| TCATATGA | 0.321 |
| ATTGCGCG | 0.307 |
| GAGCTTGC | -0.048 |
| AGTGTTAA | 0.255 |
| AGCTTACA | 0.351 |
| ATGATATC | 0.0971 |
| GTACCATA | -0.158 |
| ACTATAGT | 0.293 |
| ATATACTC | -0.0465 |
| ACTATAGG | -0.161 |
| ATATTTGG | 0.146 |
| TCATTCAA | 0.13 |
| ATCGATGG | 0.0786 |
| CAGGCTAA | -0.266 |
| AAGTTGAG | 0.0317 |
| TAGCGACA | 0.0174 |
| GTGTTAAC | 0.168 |
| GGCGGTAC | -0.0694 |
| AGTAAACT | 0.105 |
| AAATTATA | 0.237 |

| Sequence | PBM E-score |
| --- | --- |
| CTTCACGA | -0.199 |
| AGTATATG | 0.0763 |
| GATAATTA | 0.297 |
| CTTACAAC | 0.118 |
| AATTACTG | 0.14 |
| ACGAACAA | 0.184 |
| GTTATCAA | 0.129 |
| GAACAACA | -0.043 |
| CTTCCTAA | 0.0434 |
| GCGTAATA | 0.142 |
| ATGCATTC | 0.196 |
| AATCTCCC | -0.277 |
| CATATTAC | 0.225 |
| TTACGCAA | 0.268 |
| AACCGGTA | -0.0764 |
| GTAAGCAC | 0.163 |
| GCCAGGGA | -0.103 |
| ATAATTTC | 0.154 |
| ACGCAGGG | -0.155 |
| ATAATTTG | 0.278 |
| CTATATTA | 0.241 |
| ATTACAAT | 0.104 |
| CGCATTCC | -0.216 |
| ATACATAA | 0.12 |
| AAAAATTT | 0.269 |

| Sequence | PBM E-score |
| --- | --- |
| GAGTGGGC | -0.294 |
| GTGCCGAA | -0.0386 |
| CGTATTAG | 0.165 |
| AACGACCT | -0.0376 |
| CCTTATAG | -0.219 |
| CTGAAGAA | -0.18 |
| CCTGATGA | 0.0887 |
| AAGCCTTG | 0.00151 |
| ACAAACAG | 0.0175 |
| CTCCGGAC | 0.00021 |
| CGCTTCTC | -0.0668 |
| CAGCCACC | -0.0873 |
| ATGCCGTC | -0.0686 |
| CTTAATTC | 0.177 |
| TGCGCGCA | 0.301 |
| AGCGTAAA | 0.0495 |
| GTGTTTAA | 0.233 |
| AATGCGCG | 0.305 |
| ATAACGAA | 0.258 |
| CGACGTTA | 0.276 |
| GCGCGTAA | 0.293 |
| CCAAATGC | -0.0453 |
| ACAAACTC | 0.052 |
| GATGGGTA | 0.0269 |
